Values joined by “and” are separate entries in the source; they are usually repeats but may differ in a detail not shown here. Equal entries are not always repeated. The whole screen tested about 5,500 compounds, of which about 2,000 (36%) were called active. Roughly 18% stayed inconclusive and do not appear here. Rule as the data show it: active = normalized growth mostly below about 0.91 (no sharp cut-off); inconclusive = no clear call, values can overlap the other calls; inactive = mostly above about 0.92. The list shows a part of the results.
Experiment: chemical genetic growth profiling, strain panel (AID 1159580);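 also: tested at 20 µM; growth read once vehicle control cultures reached saturation at 30 °C; 1 = growth at the plate median or of vehicle wells; lower values mean less growth of the strain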
Details: growth OD

Measured: normalized growth

COc1ccccc1N1CCN(CCCNc2cc(=O)n(C)c(=O)n2C)CC1
inactive: S. cerevisiae deletion strains, locus YJR043C, strain POL32, stronger effect = lower value 1.01 | S. cerevisiae deletion strains, locus YJR075W, strain HOC1, stronger effect = lower value 0.991 | S. cerevisiae deletion strains, locus YKL009W, strain mrt4, stronger effect = lower value 0.976 | S. cerevisiae deletion strains, locus YKL068W, stronger effect = lower value 0.978 | S. cerevisiae deletion strains, locus YKL085W, strain MDH1 (second series), stronger effect = lower value 0.985 | S. cerevisiae deletion strains, locus YKL085W, strain MDH1, stronger effect = lower value 0.985 | S. cerevisiae deletion strains, locus YKL160W, strain elf1, stronger effect = lower value 0.995 | S. cerevisiae deletion strains, locus YKL190W, strain CNB1, stronger effect = lower value 0.986 | S. cerevisiae deletion strains, locus YKR001C, strain vps1, stronger effect = lower value 0.982 | S. cerevisiae deletion strains, locus YKR026C, strain gcn3, stronger effect = lower value 1.02 | S. cerevisiae deletion strains, locus YKR091W, strain srl3, stronger effect = lower value 1.01 | S. cerevisiae deletion strains, locus YLL001W, strain dnm1, stronger effect = lower value 1.02 | S. cerevisiae deletion strains, locus YLL026W, stronger effect = lower value 1.01 | S. cerevisiae deletion strains, locus YLL041C, strain sdh2, stronger effect = lower value 1.01 | S. cerevisiae deletion strains, locus YLR027C, strain aat2, stronger effect = lower value 1.01 | S. cerevisiae deletion strains, locus YLR039C, strain RIC1, stronger effect = lower value 0.937 | S. cerevisiae deletion strains, locus YLR058C, strain SHM2, stronger effect = lower value 0.974 | S. cerevisiae deletion strains, locus YLR102C, strain apc9, stronger effect = lower value 0.988 | S. cerevisiae deletion strains, locus YLR221C, strain rsa3, stronger effect = lower value 1.01 | S. cerevisiae deletion strains, locus YLR258W, strain gsy2, stronger effect = lower value 1.02 | S. cerevisiae deletion strains, locus YLR262C, strain YPT6 (second series), stronger effect = lower value 1.03 | S. cerevisiae deletion strains, locus YLR262C, strain YPT6, stronger effect = lower value 0.857 | S. cerevisiae deletion strains, locus YLR268W, strain sec22, stronger effect = lower value 0.982 | S. cerevisiae deletion strains, locus YLR320W, strain mms22, stronger effect = lower value 1.02 | S. cerevisiae deletion strains, locus YLR330W, strain CHS5, stronger effect = lower value 0.982 | S. cerevisiae deletion strains, locus YLR342W, strain FKS1 (second series), stronger effect = lower value 1.03 | S. cerevisiae deletion strains, locus YLR342W, strain FKS1, stronger effect = lower value 1.01 | S. cerevisiae deletion strains, locus YLR357W, strain rsc2, stronger effect = lower value 1.03 | S. cerevisiae deletion strains, locus YLR370C, strain arc18, stronger effect = lower value 1.03 | S. cerevisiae deletion strains, locus YLR371W, strain rom2, stronger effect = lower value 1 | S. cerevisiae deletion strains, locus YLR384C, strain iki3, stronger effect = lower value 1.02 | S. cerevisiae deletion strains, locus YLR418C, strain cdc73, stronger effect = lower value 0.97 | S. cerevisiae deletion strains, locus YML016C, strain PPZ1, stronger effect = lower value 0.983 | S. cerevisiae deletion strains, locus YML032C, strain rad52, stronger effect = lower value 1.01 | S. cerevisiae deletion strains, locus YML120C, strain ndi1, stronger effect = lower value 1 | S. cerevisiae deletion strains, locus YML124C, strain tub3, stronger effect = lower value 0.997 | S. cerevisiae deletion strains, locus YMR058W, strain fet3, stronger effect = lower value 1.01 | S. cerevisiae deletion strains, locus YMR078C, strain ctf18, stronger effect = lower value 0.981 | S. cerevisiae deletion strains, locus YMR125W, strain sto1, stronger effect = lower value 1.01 | S. cerevisiae deletion strains, locus YMR129W, stronger effect = lower value 1.02 | S. cerevisiae deletion strains, locus YMR205C, strain PFK2, stronger effect = lower value 1.01 | S. cerevisiae deletion strains, locus YMR223W, strain ubp8, stronger effect = lower value 1 | S. cerevisiae deletion strains, locus YMR231W, strain pep5, stronger effect = lower value 1.02 | S. cerevisiae deletion strains, locus YMR263W, strain SAP30, stronger effect = lower value 0.975 | S. cerevisiae deletion strains, locus YMR307W, strain GAS1, stronger effect = lower value 0.969 and 1.01 | S. cerevisiae deletion strains, locus YNL067W, strain RPL9B, stronger effect = lower value 0.977 | S. cerevisiae deletion strains, locus YNL071W, strain lat1, stronger effect = lower value 1.02 | S. cerevisiae deletion strains, locus YNL128W, strain TEP1, stronger effect = lower value 0.983 and 1.01 | S. cerevisiae deletion strains, locus YNL153C, strain GIM3, stronger effect = lower value 0.977 | S. cerevisiae deletion strains, locus YNL175C, strain NOP13, stronger effect = lower value 1 | S. cerevisiae deletion strains, locus YNL197C, strain WHI3, stronger effect = lower value 1 | S. cerevisiae deletion strains, locus YNL209W, strain ssb2, stronger effect = lower value 1.01 | S. cerevisiae deletion strains, locus YNL224C, strain SQS1, stronger effect = lower value 1 | S. cerevisiae deletion strains, locus YNL233W, strain BNI4, stronger effect = lower value 0.986 | S. cerevisiae deletion strains, locus YNL248C, strain rpa49, stronger effect = lower value 1 | S. cerevisiae deletion strains, locus YNL250W, strain rad50, stronger effect = lower value 0.983 | S. cerevisiae deletion strains, locus YNL271C, strain bni1, stronger effect = lower value 0.992 | S. cerevisiae deletion strains, locus YNL298W, strain CLA4, stronger effect = lower value 0.982 | S. cerevisiae deletion strains, locus YNL307C, strain MCK1, stronger effect = lower value 1.01 | S. cerevisiae deletion strains, locus YNL322C, strain KRE1 (second series), stronger effect = lower value 1.01 | S. cerevisiae deletion strains, locus YNL322C, strain KRE1, stronger effect = lower value 0.977 and 1.02 | S. cerevisiae deletion strains, locus YNR049C, strain mso1, stronger effect = lower value 1.02 | S. cerevisiae deletion strains, locus YNR052C, strain pop2, stronger effect = lower value 0.997 | S. cerevisiae deletion strains, locus YOL006C, strain TOP1, stronger effect = lower value 0.959 | S. cerevisiae deletion strains, locus YOL012C, strain htz1 0.738 | S. cerevisiae deletion strains, locus YOL147C, strain pex11, stronger effect = lower value 0.992 | S. cerevisiae deletion strains, locus YOR001W, strain rrp6, stronger effect = lower value 1.02 | S. cerevisiae deletion strains, locus YOR061W, strain CKA2, stronger effect = lower value 0.963 | S. cerevisiae deletion strains, locus YOR069W, strain VPS5, stronger effect = lower value 0.995 | S. cerevisiae deletion strains, locus YOR070C, strain gyp1, stronger effect = lower value 1.01 | S. cerevisiae deletion strains, locus YOR080W, strain dia2, stronger effect = lower value 1.01 | S. cerevisiae deletion strains, locus YOR083W, strain WHI5 (second series), stronger effect = lower value 0.992 | S. cerevisiae deletion strains, locus YOR083W, strain WHI5, stronger effect = lower value 0.989 | S. cerevisiae deletion strains, locus YOR106W, strain vam3, stronger effect = lower value 1.01 | S. cerevisiae deletion strains, locus YOR136W, strain idh2, stronger effect = lower value 0.997 | S. cerevisiae deletion strains, locus YOR144C, strain elg1, stronger effect = lower value 0.996 | S. cerevisiae deletion strains, locus YOR184W, strain ser1, stronger effect = lower value 1 | S. cerevisiae deletion strains, locus YOR265W, strain rbl2, stronger effect = lower value 1.01 | S. cerevisiae deletion strains, locus YOR270C, strain vph1, stronger effect = lower value 1.03 | S. cerevisiae deletion strains, locus YOR290C, strain snf2, stronger effect = lower value 1 | S. cerevisiae deletion strains, locus YOR316C, strain cot1, stronger effect = lower value 0.988 | S. cerevisiae deletion strains, locus YPL051W, strain arl3, stronger effect = lower value 1.01 | S. cerevisiae deletion strains, locus YPL055C, strain LGE1, stronger effect = lower value 0.965 | S. cerevisiae deletion strains, locus YPL078C, strain atp4, stronger effect = lower value 1.03 | S. cerevisiae deletion strains, locus YPL106C, strain sse1, stronger effect = lower value 1.01 | S. cerevisiae deletion strains, locus YPL240C, strain hsp82, stronger effect = lower value 1.03 | S. cerevisiae deletion strains, locus YPL241C, strain CIN2, stronger effect = lower value 1 and 0.997 | S. cerevisiae deletion strains, locus YPR119W, strain clb2, stronger effect = lower value 0.999 | S. cerevisiae deletion strains, locus YPR141C, strain kar3, stronger effect = lower value 0.967 | S. cerevisiae deletion strains, locus YPR163C, strain tif3, stronger effect = lower value 1 | S. cerevisiae deletion strains, locus YPR167C, strain met16, stronger effect = lower value 0.984 | S. cerevisiae deletion strains, strain wtn01, stronger effect = lower value 0.991 | S. cerevisiae strains, strain wild type, stronger effect = lower value 0.997

Reference: PubChem BioAssay AID1159580 (chemical genetic matrix, 2015)
